This is a sample that favours compounds with a hit; in the whole collection about 11% have one here.
AmpC inh no detg = qHTS Inhibitors of AmpC Beta-Lactamase (assay without detergent); P00811; AmpC nitrocefin hydrolysis, absorbance 480 nm, 0.0001% Triton; Potency, µM (doses to about 57.1 µM), most hits filed as inhibitors; 330,000 compounds, 0.52% hits; note: nearly all actives have a fitted effect of over 20% in size
Target sequence (P00811 whole entry, looked up): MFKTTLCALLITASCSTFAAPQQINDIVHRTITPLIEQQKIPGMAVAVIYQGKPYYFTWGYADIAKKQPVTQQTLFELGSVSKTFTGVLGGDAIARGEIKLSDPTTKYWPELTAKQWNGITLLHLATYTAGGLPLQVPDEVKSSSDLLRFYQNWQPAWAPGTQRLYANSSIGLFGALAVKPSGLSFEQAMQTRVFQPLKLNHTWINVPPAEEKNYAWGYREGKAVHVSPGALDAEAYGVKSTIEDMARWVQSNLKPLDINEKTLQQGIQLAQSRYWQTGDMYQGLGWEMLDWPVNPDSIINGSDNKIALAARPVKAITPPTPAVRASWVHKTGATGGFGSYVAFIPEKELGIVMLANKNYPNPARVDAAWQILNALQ
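AmpC (5.3 nM in the dispensed reagent) in 20 mM phosphate pH 7.0 with 0.01% (detergent screen) or 0.0001% Triton X-100 was preincubated with compounds for 15 min at room temperature. Nitrocefin was then added from an 800 uM solution, and hydrolysis was followed at 480 nm.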
Pf growth 48h = Primary qHTS for delayed death inhibitors of the malarial parasite plastid, 48 hour incubation; P. falciparum luciferase growth in erythrocytes, 48 h; Potency, µM (doses to about 28.7 µM), hits mostly inhibitors; 310,000 compounds, 5.9% hits
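Erythrocytes infected with P. falciparum carrying an integrated firefly luciferase reporter (2% hematocrit, 0.1% parasitemia final) were exposed to compounds in RPMI 1640 with 0.5% Albumax at 37 C, 5% CO2. Growth inhibition was scored as reduced luminescence.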
Pf growth 96h = Primary qHTS for delayed death inhibitors of the malarial parasite plastid, 96 hour incubation; P. falciparum luciferase reporter growth, 96 h; Potency, µM (doses to about 28.7 µM), most hits filed as inhibitors; 320,000 compounds, 6.9% hits; AID 504834, 2011
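Delayed-death screen, second-generation endpoint: infected erythrocytes, 2% hematocrit, 0.05% parasitemia final; 96 hours at 37 C, 5% CO2; luciferase detection reagent; luminescence decrease equals reduced growth.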
AmpC detergent = qHTS Inhibitors of AmpC Beta-Lactamase (assay with detergent). AmpC hydrolysis of nitrocefin, absorbance 480 nm, 0.01% Triton. Potency, µM (series often up to 114 µM), most hits filed as inhibitors. P00811. 370,000 compounds, 0.041% hits. AID 485294, 2010; note: nearly all actives have a fitted effect of over 25% in size
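AmpC (5.3 nM in the dispensed reagent) in 20 mM phosphate pH 7.0 with 0.01% (detergent screen) or 0.0001% Triton X-100 was preincubated with compounds for 15 min at room temperature. Nitrocefin was then added from an 800 uM solution, and hydrolysis was followed at 480 nm.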
AMA1-RON2 inh = qHTS for Inhibitors of AMA1-RON; Towards Development of Antimalarial Drug Lead: Primary Screen; AlphaScreen AMA1-biotinylated RON2 peptide binding; Potency, µM (series often up to 58.2 µM), hits mostly inhibitors; 360,000 compounds, 0.2% hits; note: nearly all actives have a fitted effect of over 45% in size
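AMA1 (3D7) with his tag at 25 nM final met compounds first, then biotinylated RON2 peptide at 25 nM; detection used donor plus acceptor beads, 10 µg/mL apiece, read by AlphaScreen after 30 min at room temperature.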
HCV inh = qHTS Assay for Inhibitors of Hepatitis C Virus (HCV); 340,000 compounds, 3.4% hits; Huh7.5.1 HCVcc-Cre infection, luciferase reporter, 44 h; Potency, µM (highest dose often 41.8 µM), actives largely listed as inhibitors
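Reporter virus HCVcc-Cre (~0.5 moi) infects cells exposed to compound; seeding density 1,000 cells/well with 4 h settling beforehand. Luminescence, 15 sec read, taken 44 h post-infection following a 15 min RT substrate incubation.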
Each line names hits and unclear results; the compound was inactive in the other large screens. Calls come from the whole dose curve; as a rule, active = well fitted curve in the direction sought with a large enough effect; inconclusive = small, poorly fitted or top-dose-only effect, or another doubt; inactive = no such curve, though single readings can be large; an effect the other way counts as inactive or inconclusive.

CCCn1c(CC)nc([N+](=O)[O-])c1Sc1ccc(F)cc1	Pf growth 48h inconclusive, Pf growth 96h inconclusive
Cc1sc2ncnc(NCC(c3ccco3)N3CCCC3)c2c1C (stereo not drawn)	Pf growth 48h 10µM, Pf growth 96h 8.3µM, HCV inh inconclusive
Cc1cccc(NC(=O)C2CCC(CNS(=O)(=O)c3ccc4c(c3)CCCC(=O)N4)CC2)c1C (stereo not drawn)	none (no result: AmpC inh no detg, Pf growth 48h, Pf growth 96h, AMA1-RON2 inh, HCV inh)
CC(SC1=Nc2ccccc2C2CC=NN12)C(=O)NC1(C#N)CCCCC1 (stereo not drawn)	Pf growth 48h inconclusive, Pf growth 96h 8.3µM, AmpC detergent inconclusive, HCV inh inconclusive
CCC(C)(C)NC(=O)C(c1cccnc1)N(C(=O)c1csnn1)c1ccc(C)cc1 (stereo not drawn)	Pf growth 48h inconclusive
COc1ccc(CNC(=O)Cn2c(SCC(=O)Nc3ccc(OC)cc3)nc3ccccc32)cc1	none (no result: AmpC inh no detg, Pf growth 48h, Pf growth 96h, AMA1-RON2 inh, HCV inh)
CN1CCN(c2nc(-c3ccccc3)nc(-c3ccccc3)c2C#N)CC1	Pf growth 48h inconclusive, Pf growth 96h inconclusive, HCV inh inconclusive
CN1CCN(/C(=N\O)c2nonc2N)CC1	Pf growth 96h 15µM
Cc1cc(=O)[nH]c2cc(O)ccc12	AmpC detergent inconclusive
COc1ccc(OC)c(NC(=O)c2c(C)oc3ncnc(N4CCOCC4)c23)c1	none (no result: AmpC inh no detg, Pf growth 48h, Pf growth 96h, AMA1-RON2 inh, HCV inh)
Cc1nn(S(=O)(=O)c2cccs2)c(C)c1Sc1ccc([N+](=O)[O-])cc1	Pf growth 48h inconclusive, Pf growth 96h inconclusive, HCV inh 10µM
COC(=O)c1ccc(Oc2nc(SC)nc(N(C)C)n2)cc1	none
O=C(NCCc1ccccc1)c1ccc2c(c1)nc1n2CCOC1	none (no result: AmpC inh no detg, Pf growth 48h, Pf growth 96h, AMA1-RON2 inh, HCV inh)
COc1ccc(C(=O)CSc2nc(C)cc(=O)[nH]2)cc1	Pf growth 96h inconclusive
COc1ccc(Nc2nc(OC)nc(OC)n2)cc1	Pf growth 48h inconclusive, Pf growth 96h inconclusive, AmpC detergent inconclusive
CCCOc1ccc(C(=O)N(Cc2cccs2)c2ccc(C)cc2)cc1	none (no result: AmpC inh no detg, Pf growth 48h, Pf growth 96h, AMA1-RON2 inh, HCV inh)
COC(=O)c1ccccc1NC(=O)C(C)c1ccc([N+](=O)[O-])cc1 (stereo not drawn)	Pf growth 96h inconclusive, AmpC detergent inconclusive, HCV inh inconclusive
COc1ccc(C(CNC(=O)c2ccc(Cl)s2)N2CCOCC2)cc1 (stereo not drawn)	none
Cn1nc(-c2ccccn2)nc2c(=O)n(C)c(=O)nc1-2	Pf growth 48h 2.9µM, Pf growth 96h 2.9µM, AMA1-RON2 inh 8.9µM, HCV inh 2µM
O=C(Nc1ccccc1Cl)c1ccc([N+](=O)[O-])o1	HCV inh inconclusive
CC(C)(C)NC(=O)C(c1cccs1)N(Cc1ccc(F)cc1)C(=O)c1csnn1 (stereo not drawn)	Pf growth 48h 9.3µM
COc1cccc(C2c3c(-c4ccccc4O)n[nH]c3C(=O)N2CCc2ccc(OC)c(OC)c2)c1 (stereo not drawn)	none (no result: AmpC inh no detg, Pf growth 48h, Pf growth 96h, AMA1-RON2 inh, HCV inh)
CCOC(=O)c1cc(-c2ccccc2)n(CCC(=O)NCCc2ccc(C)cc2)c1C	none (no result: AmpC inh no detg, Pf growth 48h, Pf growth 96h, AMA1-RON2 inh, HCV inh)
CC(C)c1ccc(C2c3[nH]c4ccccc4c3C[C@H]3C(=O)N(c4ccccc4C(=O)N4CCC(C(=O)O)CC4)C(=O)N23)cc1 (stereo partly drawn)	Pf growth 48h 1.7µM, Pf growth 96h 1.5µM
CC(C(=O)NC1CC(C)(C)NC(C)(C)C1)c1ccc([N+](=O)[O-])cc1 (stereo not drawn)	Pf growth 96h inconclusive
Cc1nc(C(C)NC(=O)CCc2nnc(Cc3c[nH]c4ccccc34)o2)cs1 (stereo not drawn)	Pf growth 96h 4.7µM
CN(C)c1ccc(C(CNC(=O)c2ccc(C(C)(C)C)cc2)N2CCCC2)cc1 (stereo not drawn)	none (no result: AmpC inh no detg, Pf growth 48h, Pf growth 96h, AMA1-RON2 inh, HCV inh)
CCOC(=O)c1nnn(-c2nonc2N)c1CN1CCCC1	Pf growth 96h 0.66µM
Cc1ccc(NC(=O)CSc2nc(N)c3c4c(sc3n2)CSC(C)(C)C4)cc1	Pf growth 96h inconclusive, AmpC detergent inconclusive, HCV inh 11.2µM
CCn1c(N)nc2c1c(=O)n(C)c(=O)n2C	none
Cc1ccsc1-c1ccnc(-n2cccc2)n1	none
CCO[C@@H]1OC(C(=O)N2CCN(Cc3ccccc3)CC2)=C[C@H](c2cn(C(C)=O)c3ccccc23)[C@H]1CCCO	Pf growth 48h 8.3µM, Pf growth 96h 8.3µM
Cc1ccc(C2c3[nH]c4ccccc4c3C[C@H]3C(=O)N(c4ccccc4C(=O)N4CCC[C@H]4C(=O)O)C(=O)N23)cc1 (stereo partly drawn)	Pf growth 48h inconclusive, Pf growth 96h 10µM, AmpC detergent inconclusive
CCO[C@H]1OC(C(=O)N2CCN(Cc3ccccc3)CC2)=C[C@@H](c2ccc(C(F)(F)F)cc2)[C@@H]1CCCO	Pf growth 48h inconclusive, Pf growth 96h 1.5µM, HCV inh inconclusive
CCC(=O)N1CCN(c2ccc(Cl)cc2NC(=O)c2ccc([N+](=O)[O-])o2)CC1	Pf growth 48h inconclusive, Pf growth 96h 10.4µM
O=C1NC2C(=CC(O)C(O)C2O)c2cc3c(cc21)OCO3 (stereo not drawn)	HCV inh 0.562µM (no result: AmpC inh no detg, Pf growth 48h, Pf growth 96h, AmpC detergent)
COC(=O)C1=C(C)NC(C)=C(C(=O)OCC(C)C)C1c1ccccc1[N+](=O)[O-] (stereo not drawn)	Pf growth 48h 7.6µM, Pf growth 96h 2.4µM, AMA1-RON2 inh 14µM, HCV inh 25µM (no result: AmpC inh no detg, AmpC detergent)
COc1ccc(C(CNC(=O)c2cc3c(s2)CCC(C)C3)N2CCCC2)cc1 (stereo not drawn)	Pf growth 48h 9.3µM, Pf growth 96h 4.1µM, HCV inh 10µM
CCO[C@@H]1OC(C(=O)NCc2ccccc2)=C[C@H](c2cn(C(C)=O)c3ccccc23)[C@H]1CCCO	Pf growth 48h 5.2µM, Pf growth 96h 4.1µM
CC(C)S(=O)(=O)c1csc(NC(=O)Nc2cc(Cl)ccc2Cl)c1Cl	Pf growth 48h inconclusive, Pf growth 96h inconclusive, HCV inh 12.6µM
O=C(NCC1CCCCC1)c1cccc([N+](=O)[O-])c1	Pf growth 48h 5.22µM, Pf growth 96h inconclusive
Cc1cc(Cl)c(OCCOCCN2CCN(C)CC2)c(Br)c1	AmpC detergent inconclusive, AMA1-RON2 inh inconclusive, HCV inh inconclusive
CS(=O)(=O)N1CCN(c2ccccc2NC(=O)c2ccc([N+](=O)[O-])o2)CC1	Pf growth 48h inconclusive, HCV inh 11.2µM
O=C(c1cc(-c2ccccc2Cl)on1)N1CCN(C(=O)c2ccco2)CC1	none

Compound activity from PubChem BioAssay.
